Screens deposited in PubChem BioAssay by The Scripps Research Institute Molecular Screening Center.
In the library only some 2.2% were active in any assay of this set; here they are far more common.
OPRM1-OPRD1 ag: OPRM1-OPRD1 heterodimerization agonism; P35372+P41143; cells, luminescence; activation, % at 9.3 µM; 340,000 tested, 0.3% active; AID 504326; in the data active means activation above about 18%;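 further: 0% = vehicle-treated cells and 100% = reference agonist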
HTR5A inv ag: HTR5A inverse agonism, opioid heterodimer counter-screen. 340,000 tested, 0.083% active. AID 504634. inhibition, % at 9.3 µM. P47898. HTR5A cell line, luminescence; in the data active means inhibition mostly above about 23%, no sharp cut-off; inactive means mostly below about 18%;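 further: 0% = cells with DMSO and 100% = no-cell wells with DMSO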
MOR-DOR inv ag: inverse agonist of human OPRM1-OPRD1 heterodimerization. P35372+P41143. cell-based MOR-DOR heterodimer luminescence, inverse agonism. inhibition, % at 9.3 µM. 340,000 tested, 0.21% active; in the data active means inhibition above about 22%, passing the limit was not always enough;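 further: 0% = cells with DMSO and 100% = wells without cells with DMSO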
HTR5A ag: activates human HTR5A in OPRM1-OPRD1 agonist counter-screen; 340,000 tested, 0.61% active; activation, % at 9.3 µM; P47898; HTR5A agonist assay, luminescence, cell-based; in the data active means activation mostly above about 9.5%, no sharp cut-off; inactive means mostly below about 7.6%;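 further: 0% = cells with vehicle only and 100% = reference agonist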
m5-HT2A agonist: mouse HTR2A agonism via beta-arrestin recruitment | CHO-K1 mHTR2A beta-arrestin complementation, luminescence; percent of 30 µM serotonin response | 360,000 tested, 0.66% active | AID 624169 | activation, % at 7.6 µM;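 active means activation above a run cutoff, the mean activation of all tested compounds plus 3 SD, cut at about 14% in these data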;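 further: 0% = plate median of compound wells and 100% = 30 µM serotonin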
sPLA2-III inh: Blocks human group III sPLA2 activity. inhibition, % at 12.2 µM. Q9NZ20. QFRET BODIPY PC-A2 liposome hydrolysis, fluorescence. 370,000 tested, 0.56% active;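 active means inhibition above mean plus 3 SD of compounds lying within the high and low control bounds, cut at about 19% in these data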;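 further: 0% = median of test compound wells and 100% = no enzyme DMSO wells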
Target sequence (Q9NZ20 whole entry, looked up): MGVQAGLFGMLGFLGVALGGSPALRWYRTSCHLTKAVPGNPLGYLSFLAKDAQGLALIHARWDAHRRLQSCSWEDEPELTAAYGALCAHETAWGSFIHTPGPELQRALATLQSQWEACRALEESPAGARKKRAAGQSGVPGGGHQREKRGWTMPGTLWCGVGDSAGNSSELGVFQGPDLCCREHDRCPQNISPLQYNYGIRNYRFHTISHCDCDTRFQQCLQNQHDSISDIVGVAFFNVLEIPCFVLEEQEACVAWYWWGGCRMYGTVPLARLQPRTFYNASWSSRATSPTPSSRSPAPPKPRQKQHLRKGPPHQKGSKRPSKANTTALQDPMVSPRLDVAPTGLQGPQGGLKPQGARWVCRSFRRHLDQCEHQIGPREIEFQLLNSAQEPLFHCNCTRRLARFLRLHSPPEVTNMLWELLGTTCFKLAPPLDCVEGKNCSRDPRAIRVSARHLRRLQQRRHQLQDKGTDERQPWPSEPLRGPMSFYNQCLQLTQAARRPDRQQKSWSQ
MOR ag counter: counter-screen for mouse HTR2A agonists: human mu opioid receptor agonists; activation, % at 9.3 µM; shares compounds with m5-HT2A agonist; AID 624380; 2,300 tested, 5.3% active; U2OS OPRM1 beta-arrestin PathHunter, luminescence; DMSO 0%, DAMGO 9.3 µM 100%;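 active means mean activation above the mean of DMSO-only wells plus 3 SD, cut at about 0.5% in these data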
m5-HT2A ag conf: mouse HTR2A agonism confirmed; shares compounds with m5-HT2A agonist; CHO-K1 PathHunter beta-arrestin recruitment, luminescence; DMSO 0%, 30 µM serotonin 100%; activation, % at 7.6 µM; 2,300 tested, 19% active; AID 624381;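 active means mean activation across triplicates above the hit threshold derived in the original primary screen, cut at about 15% in these data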
The depositor's hits bear a star; . = no result shown.

SMILES | OPRM1-OPRD1 ag | HTR5A inv ag | MOR-DOR inv ag | HTR5A ag | m5-HT2A agonist | sPLA2-III inh | MOR ag counter | m5-HT2A ag conf
CC(=O)N[C@H]1C[C@@H]2O[C@H](CO)CC[C@@H]2O[C@@H]1CCc1ccc(-c2ccc(F)cc2)cc1 | . | . | . | . | . | -2 | . | .
CCCCOCCCNC(=O)C[C@H]1C[C@@]2(C(=O)OCC)CCCC3=C2N(CCC3)C1=O | . | . | . | . | . | 2 | . | .
Cc1ccc2c(c1)C(=O)C(=O)N2c1ccc(C(F)(F)F)cc1 | -5 | -15 | 21 | 4 | 0 | 2 | . | .
CCCC(=O)Nc1nc(-c2ccc3c(c2)OCCO3)cs1 | 0 | -8 | 1 | 3 | 16* | -2 | -1 | -6
C=CCn1c(Cc2cccs2)nnc1SCC(=O)Nc1ccc(C)cc1 | . | . | . | . | . | -4 | . | .
COc1ccc(-c2csc(-n3ncc(C(=O)O)c3C(F)(F)F)n2)cc1 | -3 | 8 | 14 | -2 | 15* | -9 | -1 | -4
CCCCN(CCCC)S(=O)(=O)c1ccc2[nH]c(=O)[nH]c2c1 | -1 | -10 | 7 | 4 | 3 | -7 | . | .
Cc1ccc(S(=O)(=O)NNC(=O)c2ccncc2)cc1 | -1 | 1 | 4 | -2 | 0 | 7 | . | .
O=C(NC(=S)Nn1cnc2c(cnn2-c2ccccc2)c1=O)c1ccc(Oc2ccccc2)cc1 | -3 | 3 | 17 | 3 | -2 | -1 | . | .
CCCCN1CCN(C(=O)c2ccc(CNC(=O)c3cccc(Br)c3)cc2)CC1 | . | . | . | . | . | -11 | . | .
CCOc1ccc(OCC(=O)N2CCC3(CC2)CC(=O)c2ccccc2O3)cc1 | 0 | 10 | 0 | -1 | 19* | -5 | 0 | 2
CCCCn1c(N)c(N(CCOC)C(=O)C2CCN(S(=O)(=O)c3ccc(F)cc3)CC2)c(=O)[nH]c1=O | -1 | 1 | 9 | 4 | 6 | -1 | . | .
COC(=O)c1cc2ccsc2n1CC(=O)Nc1cc(Cl)ccc1OC | 0 | 8 | 2 | -2 | 19* | -1 | -1 | -4
CCOC(=O)[C@]12CCCCC/C=C\1N(CCc1ccc(Cl)cc1)C(=O)[C@H]2CC(=O)NCCc1ccccc1OC | . | . | . | . | . | -17 | . | .
CCOC(=O)C1(CCc2ccccc2)CCN(Cc2ccc(O)cc2)CC1 | 7 | 2 | -35 | -1 | -7 | -22 | . | .
COc1cc(C2C(C#N)=C(N)N(N(C)C)C3=C2C(=O)CCC3)cc(OC)c1OC (stereo not given) | -2 | -8 | 10 | 2 | 7 | 9 | . | .
Cc1ccc(CN2CCNC(=O)C2CC(=O)O)o1 (stereo not given) | -2 | 5 | 10 | -2 | 21* | 1 | -1 | -4
COc1ccc(S(=O)(=O)N/N=C\c2ccc3c(c2)OCO3)c(OC)c1 | 1 | -2 | -7 | 1 | -5 | 0 | . | .
CCOC(=O)CSc1nc2sc3c(c2c(=O)n1CC)CC(C)(C)OC3 | 0 | -6 | 0 | 2 | 23* | 4 | 0 | -1
O=C(Cc1c(F)cccc1Cl)N1CCN(S(=O)(=O)c2cccc(F)c2)CC1 | 0 | -5 | 2 | 3 | 14* | 3 | 0 | -2
N#Cc1ccc(Sc2ccccn2)c([N+](=O)[O-])c1 | 1 | -5 | -4 | 2 | 15* | 1 | 0 | -4
COc1ccccc1CNCC(O)(c1ccc(Cl)cc1)c1ccc(Cl)cc1 | 6 | 6 | -27 | -2 | 22* | -4 | 0 | 8
CC(C)c1cc(C(=O)Nc2cc(Br)ccc2O)no1 | 8 | 15 | -45 | 0 | 17* | -6 | 0.7* | 2
O=C(Cn1c(=O)c2cccn2c2cccnc21)N1CCN(c2ccc(Cl)cc2)CC1 | -2 | 12 | 11 | 4 | 15* | . | -1 | -1
Cc1ccc(-c2cc(-c3nnc(SCC(=O)N4c5ccccc5Sc5ccccc54)n3N)[nH]n2)cc1 | . | . | . | . | . | 5 | . | .
S=c1[nH]nc(-c2cccnc2)n1/N=C/C=C/c1ccccc1 | 3 | 1 | -23 | 0 | 16* | 5 | -1 | 0
